Assay results as given in PubChem BioAssay (NCI).
Compounds without any hit were thinned out: in the full panel of roughly 79,000, 15% have a hit. Unmarked numbers belong to inactive results. Active and inactive are the calls of the source. No stated cut-off is given here; in the data, active means growth inhibition above about 70%; inactive means the rest.

What was measured:
[1] = NCI Yeast Anticancer Drug Screen. Data for the rad50 strain (AID 155);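 further: 0% = growth of vehicle-only cultures of the same strain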; conditions: S. cerevisiae rad50 strain growth inhibition, stronger effect = higher value
Outline: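 Growth of the mutant yeast was measured after compound exposure and referenced to vehicle-treated cultures.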

[2] = NCI Yeast Anticancer Drug Screen. Data for the mec2-1 strain (AID 157); conditions: S. cerevisiae mec2-1 strain, stronger effect = higher value
Outline: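 Using mec2-1 yeast: add compound, measure growth, express inhibition versus vehicle-treated cultures.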

[3] = NCI Yeast Anticancer Drug Screen. Data for the sgs1 mgt1 strain (AID 161);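 further: 0% = growth of cultures given vehicle only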; conditions: S. cerevisiae sgs1 mgt1 strain, stronger effect = higher value
Outline: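 Percent growth inhibition was derived by comparing compound-exposed mutant yeast with vehicle-exposed cultures. The strain carries alterations in DNA damage repair.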

[4] = NCI Yeast Anticancer Drug Screen. Data for the cln2 rad14 strain (AID 165);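 further: 0% = growth equal to vehicle treated cultures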; conditions: S. cerevisiae cln2 rad14 strain, stronger effect = higher value
Outline: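 Yeast strain cln2 rad14, bearing defects in cell cycle control and DNA repair, serves as the test system; values reflect growth inhibition compared with vehicle.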

[5] = NCI Yeast Anticancer Drug Screen. Data for the bub3 strain (AID 167); conditions: S. cerevisiae bub3 mutant strain, stronger effect = higher value
Outline: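 Whole-cell yeast assay. The mutant strain was incubated with compounds, and growth inhibition was determined by comparison with vehicle-treated cells.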

[6] = NCI Yeast Anticancer Drug Screen. Data for the mlh1 rad18 strain (AID 175); conditions: S. cerevisiae mlh1 rad18 strain growth inhibition, stronger effect = higher value
Outline: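 Steps: expose repair-defective yeast to compound; measure growth; express inhibition against vehicle-treated controls.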

[7] = at 5.0 µM (retest, dose inferred, filed as 0.5)
[8] = at 50.0 µM (retest, dose inferred, filed as 5.0)

## COC(O)C12OC3CO[Si](C(C)C)(C(C)C)O[Si](C(C)C)(C(C)C)OC3C1Oc1nc(=O)ccn12 (centres undefined)
[1]; [7]
  growth inhibition: 10%
[1]; [8]
  growth inhibition: 98% (active)
[1]; at 50.0 µM
  growth inhibition: 88.7% (active)
[2]; [7]
  growth inhibition: 13%
[2]; [8]
  growth inhibition: 99% (active)
[2]; at 50.0 µM
  growth inhibition: 91.7% (active)
[3]; [7]
  growth inhibition: -25%
[3]; [8]
  growth inhibition: 98% (active)
[3]; at 50.0 µM
  growth inhibition: 86.5% (active)
[4]; [7]
  growth inhibition: 1%
[4]; [8]
  growth inhibition: 97% (active)
[4]; at 50.0 µM
  growth inhibition: 86.7% (active)
[5]; [7]
  growth inhibition: -4%
[5]; [8]
  growth inhibition: 98% (active)
[5]; at 50.0 µM
  growth inhibition: 87.5% (active)
[6]; [7]
  growth inhibition: 15%
[6]; [8]
  growth inhibition: 98% (active)
[6]; at 50.0 µM
  growth inhibition: -69.8%

## CC(C)(C)c1cc(C(O)(C(F)(F)F)C(F)(F)F)c(Cl)c(C(O)(C(F)(F)F)C(F)(F)F)c1
[1]; [7]
  growth inhibition: 10%
[1]; [8]
  growth inhibition: 99% (active)
[1]; at 50.0 µM
  growth inhibition: 99.5% (active)
[2]; [7]
  growth inhibition: 13%
[2]; [8]
  growth inhibition: 98% (active)
[2]; at 50.0 µM
  growth inhibition: 99.7% (active)
[3]; [7]
  growth inhibition: 11%
[3]; [8]
  growth inhibition: 99% (active)
[3]; at 50.0 µM
  growth inhibition: 99.7% (active)
[4]; [7]
  growth inhibition: 24%
[4]; [8]
  growth inhibition: 99% (active)
[4]; at 50.0 µM
  growth inhibition: 99% (active)
[5]; [7]
  growth inhibition: 14%
[5]; [8]
  growth inhibition: 99% (active)
[5]; at 50.0 µM
  growth inhibition: 99.8% (active)
[6]; [7]
  growth inhibition: 8%
[6]; [8]
  growth inhibition: 99% (active)
[6]; at 50.0 µM
  growth inhibition: 99.5% (active)

## NCCC1=CCCCC1
[1]; [7]
  growth inhibition: 1%
[1]; [8]
  growth inhibition: 95% (active)
[1]; at 50.0 µM
  growth inhibition: 88.2% (active)
[2]; [7]
  growth inhibition: 5%
[2]; [8]
  growth inhibition: 97% (active)
[2]; at 50.0 µM
  growth inhibition: 90.5% (active)
[3]; [7]
  growth inhibition: 2%
[3]; [8]
  growth inhibition: 98% (active)
[3]; at 50.0 µM
  growth inhibition: 88.3% (active)
[4]; [7]
  growth inhibition: -7%
[4]; [8]
  growth inhibition: 96% (active)
[4]; at 50.0 µM
  growth inhibition: 35.6%
[5]; [7]
  growth inhibition: -4%
[5]; [8]
  growth inhibition: 96% (active)
[5]; at 50.0 µM
  growth inhibition: 65%
[6]; [7]
  growth inhibition: -2%
[6]; [8]
  growth inhibition: 97% (active)
[6]; at 50.0 µM
  growth inhibition: 90% (active)
